Measured values taken from PubChem BioAssay AID588591 (National Center for Advancing Translational Sciences (NCATS), 2011).
The whole screen tested about 390,000 compounds, of which about 4,700 (1.2%) were called active. Not shown: some 4% with an inconclusive outcome. Calls follow the shape of the dose curve; as a rule, active = well fitted inhibition curve with a large enough effect; inconclusive = small, poorly fitted or top-dose-only effect, or another doubt; inactive = no such curve, though single readings can be large or run the other way. What follows is part of a selection rich in actives, with near analogues and random picks from the rest.

target: DNA polymerase eta (Homo sapiens) (UniProt Q9Y253); experiment: qHTS for Inhibitors of Polymerase Eta; conditions: recombinant Pol eta, fluorescent DNA replication assay; series mostly up to 114 µM; activity change, negative = inhibition: at the top concentration
Method in brief: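 Pol eta at 10 nM preincubated with compounds 15 min at room temperature; reaction started with fluorescent substrate (50 nM final) and read kinetically at 0 and 10 min.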
% is scaled to controls: 0 for no effect and ±100 for the full control effect; potency is read from the fitted curve at half-maximal effect.

DNA polymerase eta (Homo sapiens), sequence (Q9Y253 whole entry, looked up): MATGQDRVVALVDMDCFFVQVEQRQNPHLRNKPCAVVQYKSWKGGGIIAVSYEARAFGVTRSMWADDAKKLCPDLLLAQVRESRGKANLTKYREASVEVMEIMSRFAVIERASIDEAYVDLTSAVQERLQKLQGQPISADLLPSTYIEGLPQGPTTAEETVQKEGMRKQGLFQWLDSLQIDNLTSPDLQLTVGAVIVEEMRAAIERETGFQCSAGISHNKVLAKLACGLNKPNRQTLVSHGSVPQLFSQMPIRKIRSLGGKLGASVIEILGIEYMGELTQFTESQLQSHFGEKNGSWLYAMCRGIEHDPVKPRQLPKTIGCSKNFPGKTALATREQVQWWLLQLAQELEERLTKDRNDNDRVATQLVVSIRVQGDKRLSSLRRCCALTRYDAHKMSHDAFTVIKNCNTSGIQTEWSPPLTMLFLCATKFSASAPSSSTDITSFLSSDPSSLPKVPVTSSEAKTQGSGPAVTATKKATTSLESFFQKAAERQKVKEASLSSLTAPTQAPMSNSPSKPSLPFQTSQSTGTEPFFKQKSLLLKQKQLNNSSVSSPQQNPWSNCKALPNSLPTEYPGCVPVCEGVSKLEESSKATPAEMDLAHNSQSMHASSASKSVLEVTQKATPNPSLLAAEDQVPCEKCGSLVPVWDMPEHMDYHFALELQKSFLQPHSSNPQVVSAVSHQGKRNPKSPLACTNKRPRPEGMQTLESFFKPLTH

| Structure (SMILES) | activity change, negative = inhibition | Potency |
| --- | --- | --- |
| CCCN(C(=O)Cn1ncc2c([nH]c3ccc(C)cc32)c1=O)c1ccccc1C | -17.1% (inactive) | – |
| COc1ccc(-c2cc3ccc(OCc4nn[nH]n4)cc3oc2=O)cc1 | – | 17.8 µM (active) |
| CCN1C(=O)c2ccccc2Sc2ccc(NC(=O)Cc3ccc(OC)cc3)cc21 | -4.89% (inactive) | – |
| CC1=C(C)C(=O)OC(C(C)C2CCC3C4CC=C5CC(OC6OC(COC7OC(CO)C(O)C(O)C7O)C(O)C(O)C6O)CC(O)C5(C)C4CCC23C)C1 (stereo not given) | -0.743% (inactive) | – |
| Cc1nc2nc(SCC(=O)N(Cc3ccccc3)C(C)C)nn2c(C)c1Cc1ccccc1Cl | -23.9% (inactive) | – |
| CC1CCN(c2ccc(C(=O)Nc3nnc(C4CC4)s3)cc2[N+](=O)[O-])CC1 | -2.8% (inactive) | – |
| COc1ccc(C(=O)Nc2nc(-c3ccc(OC)cc3)c(-c3ccc([N+](=O)[O-])cc3)s2)cc1 | – | 79.4 µM (active) |
| CC(/C=C/C1(O)C(C)CC(=O)CC1(C)C)OC1OC(CO)C(O)C(O)C1O (stereo not given) | – | 31.6 µM (active) |
| CCOc1ccc(NC(=O)C/C(C)=N/NC(=O)Cc2cccs2)cc1 | -8.22% (inactive) | – |
| COc1ccccc1-n1c(C)nc2cc(C(=O)NCc3ccc4c(c3)OCO4)ccc21 | -18.8% (inactive) | – |
| O=C(CSc1oc(-c2ccco2)nc1S(=O)(=O)c1ccc(Cl)cc1)c1ccccc1 | -11% (inactive) | – |
| CN(C(=O)COC(=O)c1cc(-c2ccco2)nc2ccccc12)C1CCS(=O)(=O)C1 (stereo not given) | – | 6.31 µM (active) |
| CCCCN(CC)CCCNC(=O)Cn1ncc2c([nH]c3ccc(C)cc32)c1=O | -18.6% (inactive) | – |
| CCOc1cccc(CNC(=O)c2ccc(N3CCCC3)c(NC(=O)Nc3ccccc3CC)c2)c1 | -10.1% (inactive) | – |
| COc1ccc2c(c1)Cc1sc(NC(=O)c3ccccc3Br)nc1-2 | -17.5% (inactive) | – |
| CCOc1cccc2sc(N3CCN(C(=O)C4CC4)CC3)nc12 | -10.9% (inactive) | – |
| O=C(Nc1ccc(F)cc1F)c1ccc2c(=O)n3c(nc2c1)CCCCC3 | 7.2% (inactive) | – |
| COc1ccc(CCNC(=O)Cn2c(=O)cc(C(F)(F)F)c3c(C)nn(C)c32)c(OC)c1 | -11.4% (inactive) | – |
| CC(NC(=O)CCc1cn(Cc2ccccc2Cl)c2ccccc12)c1ccccc1 (stereo not given) | -19.7% (inactive) | – |
| O=C(COC(=O)CCC(=O)c1cccs1)NCc1ccco1 | – | 7.08 µM (active) |
| CCC(=O)N1CCc2cc(S(=O)(=O)NC(Cc3ccccc3)C(=O)NCc3ccc(C)cc3)ccc21 (stereo not given) | -8.28% (inactive) | – |
| CC(C)(C)C1CCc2c(sc(NC(=O)c3ccccc3F)c2C(=O)N2CCCCC2)C1 (stereo not given) | -20% (inactive) | – |
| C=CCC1(C#N)C(=S)NC(C)=C(C(=O)OCC)C1c1ccccc1 (stereo not given) | -9.51% (inactive) | – |
| Cc1ccc2nc(CNC(=O)c3ccccc3)[nH]c2c1 | -13.4% (inactive) | – |
| O=C(Cc1ccc(S(=O)(=O)N2CCCC2)s1)NC1CCCCCC1 | – | 14.1 µM (active) |
